According to PubChem BioAssay (EPA / NIEHS):
Calls of active or inactive are those of the source. How the source made its calls: active means hit-call score of the fitted dose curve at least 0.9, where 1 is the maximum; inactive means score below 0.9.

What was measured:
[1] = read-out: Interleukin-6 (IL6), IL6 (gene 3569); experiment: BSK_CASM3C_IL6: BioMAP Diversity Plus: CASM3C Assay for Interleukin-6 (IL6) Biomarker Activity for (AID 2283040); conditions: primary human coronary artery smooth muscle cells; actives raise or lower the signal
[2] = read-out: Tissue plasminogen activator (tPA), PLAT (gene 5327); experiment: BSK_BE3C_tPA: BioMAP Diversity Plus: BE3C Assay for Tissue plasminogen activator (tPA) Biomarker Activity (AID 2283041); conditions: primary human bronchial epithelial cells; actives raise or lower the signal;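 on outcome: tPA level quantified by ELISA one day after compound addition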
Summary of the method: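 Bidirectional curve fitting relative to DMSO defined activity, with tPA detected by ELISA in chemically treated human bronchial epithelial primary cells at 24 hours.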

[3] = read-out: Interleukin-8 (IL8), CXCL8 (gene 3576); experiment: BSK_CASM3C_IL8: BioMAP Diversity Plus: CASM3C Assay for Interleukin-8 (IL8) Biomarker Activity (AID 2283042); conditions: primary human coronary artery smooth muscle cells; actives raise or lower the signal;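 further: IL-8 protein level quantified by ELISA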
[4] = read-out: Human Leukocyte Antigen - DR isotype (HLADR), HLA-DRA (gene 3122); experiment: BSK_CASM3C_HLADR: BioMAP Diversity Plus: CASM3C Assay for Human Leukocyte Antigen - DR isotype (HLADR) Biomarker Activity (AID 2283043); conditions: primary human coronary artery smooth muscle cells; actives raise or lower the signal;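 further: cell-surface HLA-DR protein level quantified by ELISA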
[5] = read-out: Macrophage colony-stimulating factor (MCSF), CSF1 (gene 1435); experiment: BSK_CASM3C_MCSF: BioMAP Diversity Plus: CASM3C Assay for Macrophage colony-stimulating factor (MCSF) Biomarker Activity (AID 2283044); conditions: primary human coronary artery smooth muscle cells; actives raise or lower the signal;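 further: M-CSF protein amount quantified by ELISA after 24 h exposure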
[6] = read-out: Low-density lipoprotein receptor (LDLR), LDLR (gene 3949); experiment: BSK_CASM3C_LDLR: BioMAP Diversity Plus: CASM3C Assay for Low-density lipoprotein receptor (LDLR) Biomarker Activity (AID 2283045); conditions: primary human coronary artery smooth muscle cells; actives raise or lower the signal;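 further: LDLR protein level on the cell surface quantified by ELISA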
[7] = read-out: Monocyte Chemoattractant Protein-1 (MCP1), CCL2 (gene 6347); experiment: BSK_CASM3C_MCP1: BioMAP Diversity Plus: CASM3C Assay for Monocyte Chemoattractant Protein-1 (MCP1) Biomarker Activity (AID 2283046); conditions: primary human coronary artery smooth muscle cells; actives raise or lower the signal;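 further: MCP-1 level quantified by ELISA 24 h after dosing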
[8] = BSK_CASM3C_Proliferation: Cell Proliferation Assessment in the BioMAP Diversity Plus: CASM3C Assay (AID 2283047); conditions: primary human coronary artery smooth muscle cells;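 further: sulforhodamine B total protein stain as relative cell number at 560 nm; sub-confluent cells exposed 48 h before staining; fitted both ways against DMSO so gain or loss of cell number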
[9] = read-out: Monokine induced gamma interferon (MIG), CXCL9 (gene 4283); experiment: BSK_CASM3C_MIG: BioMAP Diversity Plus: CASM3C Assay for Monokine induced gamma interferon (MIG) Biomarker Activity (AID 2283048); conditions: primary human coronary artery smooth muscle cells; actives raise or lower the signal;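 further: MIG protein level measured by ELISA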
[10] = read-out: serum amyloid A (SAA), SAA1 (gene 6288); experiment: BSK_CASM3C_SAA: BioMAP Diversity Plus: CASM3C Assay for serum amyloid A (SAA) Biomarker Activity (AID 2283049); conditions: primary human coronary artery smooth muscle cells; actives raise or lower the signal;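 further: SAA protein level quantified by ELISA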

Structure (SMILES) | outcome [1] | outcome [2] | outcome [3] | outcome [4] | outcome [5] | outcome [6] | outcome [7] | outcome [8] | outcome [9] | outcome [10] | AC50 [6] | AC50 [8] | AC50 [1] | AC50 [3] | AC50 [4] | AC50 [2] | AC50 [5] | AC50 [7] | AC50 [9] | AC50 [10]
O=C(Cl)C(F)(F)C(F)(F)C(F)(F)C(=O)Cl | inactive | inactive | inactive | inactive | inactive | inactive | inactive | inactive | inactive | inactive | – | – | – | – | – | – | – | – | – | –
c1ccc(C(O[C@@H]2CCCN(CCc3ccc4c(c3)OCO4)C2)c2ccccc2)cc1 | inactive | inactive | inactive | inactive | inactive | – | inactive | – | inactive | inactive | 17.3 µM (active) | 32.5 µM (active) | – | – | – | – | – | – | – | –
FC(F)=C(F)C(F)(F)C(F)(F)C(F)(F)C(F)(F)C(F)(F)C(F)(F)F | inactive | inactive | inactive | inactive | inactive | inactive | inactive | inactive | inactive | inactive | – | – | – | – | – | – | – | – | – | –
O=C(O)c1cccc(C[C@@H]2COc3ccc(OCc4nc5cc(F)ccc5s4)cc3[C@@H]2O)c1 | inactive | inactive | inactive | inactive | inactive | inactive | inactive | – | inactive | inactive | – | 12.9 µM (active) | – | – | – | – | – | – | – | –
CC(C)CCCCCCOC(=O)C1CCCCC1C(=O)OCCCCCCC(C)C (stereo not given) | inactive | inactive | inactive | inactive | inactive | inactive | inactive | inactive | inactive | inactive | – | – | – | – | – | – | – | – | – | –
Cn1c(=O)c2[nH]cnc2n(C)c1=O | inactive | inactive | inactive | inactive | inactive | inactive | inactive | inactive | inactive | inactive | – | – | – | – | – | – | – | – | – | –
CC(C)c1nnc2ccc(-c3ocnc3-c3cc(F)ccc3F)cn12 | – | inactive | – | – | inactive | – | inactive | inactive | inactive | inactive | 0.551 µM (active) | – | 0.552 µM (active) | 0.628 µM (active) | 0.561 µM (active) | – | – | – | – | –
CCCCCCCC1CCC(=O)O1 (stereo not given) | inactive | inactive | inactive | inactive | inactive | inactive | inactive | inactive | inactive | inactive | – | – | – | – | – | – | – | – | – | –
CCN(CC)C(=S)SSC(=S)N(CC)CC | inactive | – | – | – | – | – | – | – | – | – | 35.4 µM (active) | 12.8 µM (active) | – | 20 µM (active) | 31.2 µM (active) | 7.46 µM (active) | 24.4 µM (active) | 31.6 µM (active) | 33.3 µM (active) | 28.8 µM (active)
Cn1cc[nH]c1=S | inactive | inactive | inactive | inactive | inactive | inactive | inactive | inactive | inactive | inactive | – | – | – | – | – | – | – | – | – | –
C[Si](C)(C)C(F)(F)C(F)(F)C(F)(F)F | inactive | inactive | inactive | inactive | inactive | inactive | inactive | inactive | inactive | inactive | – | – | – | – | – | – | – | – | – | –
CCCCCCCCCC | inactive | inactive | inactive | inactive | inactive | inactive | inactive | inactive | inactive | inactive | – | – | – | – | – | – | – | – | – | –
O=C(NO)C1(NS(=O)(=O)c2ccc(Oc3ccc(F)cc3)cc2)CCOCC1 | inactive | inactive | inactive | inactive | inactive | inactive | inactive | inactive | inactive | inactive | – | – | – | – | – | – | – | – | – | –
CCc1ccc(O)c(C(C)(C)C)c1 | inactive | inactive | inactive | inactive | inactive | inactive | inactive | – | inactive | inactive | – | 20 µM (active) | – | – | – | – | – | – | – | –
CCCc1ccccc1 | inactive | inactive | inactive | inactive | inactive | inactive | inactive | inactive | inactive | inactive | – | – | – | – | – | – | – | – | – | –
CCCCCCCCCCCCCCCCOS(=O)(=O)O | inactive | – | inactive | inactive | inactive | inactive | inactive | inactive | inactive | inactive | – | – | – | – | – | 14.9 µM (active) | – | – | – | –
CC(C)CC(C)O (stereo not given) | inactive | inactive | inactive | inactive | inactive | inactive | inactive | inactive | inactive | inactive | – | – | – | – | – | – | – | – | – | –
COc1cc(C(C)C)c2c(c1)S(=O)(=O)N(COc1cc(=O)n3cccc(OCCN4CCCCC4)c3n1)C2=O | inactive | – | inactive | inactive | inactive | – | inactive | – | inactive | inactive | 3.65 µM (active) | 6.18 µM (active) | – | – | – | 3 µM (active) | – | – | – | –
Cc1ncc([C@@H](CCCCCCc2ccc3c(n2)NCCC3)CC(=O)O)cn1 | inactive | inactive | inactive | inactive | inactive | inactive | inactive | – | inactive | inactive | – | 3.97 µM (active) | – | – | – | – | – | – | – | –
c1ccc2ncccc2c1 | inactive | inactive | inactive | inactive | inactive | inactive | inactive | inactive | inactive | inactive | – | – | – | – | – | – | – | – | – | –
Cc1nc(-c2ccccn2)ncc1C(=O)Nn1cc(C)c2cc(F)ccc21 | inactive | inactive | inactive | inactive | inactive | inactive | inactive | – | inactive | inactive | – | 22.6 µM (active) | – | – | – | – | – | – | – | –
